Rows were chosen to be rich in hits. Some 8.5% of all compounds tested hit in one or more screens of this group.
Coupling enz: counter-screen for Giardia aldolase inhibitors: coupling enzyme system | coupling enzyme system counterscreen, AmpLite Red fluorescence | activity change, negative = inhibition, % at 58.2 µM, hits read low | hit rate 0.67% among 290,000; in the data active = activity change below about -30%
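First, compound is pin-transferred into glyceraldehyde-3-phosphate coupling-enzyme reagent at 57.5 uM final and held 10 min at RT. Next, substrate, coupling system and AmpLite Red are added. After 20 min RT, fluorescence (525/598 nm) is read.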
Sfp PPTase inh: inhibitors of Bacillus subtilis Sfp phosphopantetheinyl transferase | hit rate 3.5% among 310,000 | AID 1490 | Q9F4F7 | Biochemical Sfp PPTase activity, qHTS | Potency, µM, without a hit: largest response in the series, negative = inhibition, usual class: inhibitors;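 note: the enzyme is Sfp with the accession as filed and its product quenches rhodamine fluorescence; potency is the fitted concentration of half-maximal effect; 0% = enzyme reaction without inhibitor and -100% = no enzyme wells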
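Fluorescence-quenching assay: 15 nM Sfp-PPTase preincubated 15 min at room temperature with compound, then 5 uM rhodamine-CoA and 12.5 uM BHQ-2-labelled YbbR peptide added. Fluorescence (ex 525/em 598 nm) read at start and after 30 min; difference gives rate.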
ALDH1A1 inh: blocks purified human ALDH1A1 activity. P00352. Purified ALDH1A1, NADH fluorescence, propionaldehyde substrate. Potency, µM (highest dose often 75.3 µM), for inactives: at the top dose activity, negative = inhibition, actives largely listed as inhibitors. hit rate 7.3% among 220,000. AID 1030; active = well fitted inhibition curve with a large enough effect, not every such curve was filed as active; inconclusive = small, poorly fitted or top-dose-only effect, or another doubt; inactive = no such curve, though single readings can be large or run the other way;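 note: potency is the fitted concentration of half-maximal effect; plate controls were no enzyme wells and a reference inhibitor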
GoLoco inh red: inhibitors of human Gai1-RGS12 GoLoco interaction (red fluorophore); P63096; Gai1:RGS12 GoLoco peptide FP, rhodamine, 10 min; Potency, µM (doses to about 61.6 µM), inactives show at the top dose activity, negative = inhibition, actives largely listed as inhibitors; hit rate 0.44% among 230,000; AID 880; active = well fitted inhibition curve with a large enough effect, not every such curve was filed as active; inactive = no such curve, though single readings can be large or run the other way; note: potency is the fitted concentration of half-maximal effect; nearly all actives have a fitted effect of over 30% in size
KDM4E inh: blocks human JMJD2E demethylase activity; B2RXH2; JMJD2E catalytic domain, FDH-coupled NADH fluorescence (FDH is formaldehyde dehydrogenase); Potency, µM (top dose mostly 57.1 µM), inactives show at the highest dose activity change, negative = inhibition, actives largely listed as inhibitors; hit rate 1.6% among 230,000; active = well fitted inhibition curve with a large enough effect, not every such curve was filed as active; inconclusive = small, poorly fitted or top-dose-only effect, or another doubt; inactive = no such curve, though single readings can be large or run the other way;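 note: potency is the fitted concentration of half-maximal effect; 0% = wells with enzyme and -100% = buffer wells without enzyme; nearly all actives have a fitted effect of over 50% in size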
Target sequence (B2RXH2 1-337 limits assumed): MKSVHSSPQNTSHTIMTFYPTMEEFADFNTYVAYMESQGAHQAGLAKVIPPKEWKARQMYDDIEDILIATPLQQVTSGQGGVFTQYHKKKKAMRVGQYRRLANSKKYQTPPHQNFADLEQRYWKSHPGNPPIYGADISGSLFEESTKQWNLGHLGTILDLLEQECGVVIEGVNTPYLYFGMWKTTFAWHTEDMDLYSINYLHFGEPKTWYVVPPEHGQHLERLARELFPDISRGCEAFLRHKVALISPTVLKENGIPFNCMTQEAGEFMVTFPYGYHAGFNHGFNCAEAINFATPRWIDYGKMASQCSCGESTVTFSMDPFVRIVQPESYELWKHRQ
NPSR antagonist: neuropeptide S receptor (human) antagonism, cAMP | CHO-NPSR cells, cAMP TR-FRET, antagonist mode | Potency, µM (top dose mostly 38.3 µM), without a hit: at the top dose activity change, negative = inhibition, most hits filed as inhibitors | hit rate 1% among 220,000; note: potency is the fitted concentration of half-maximal effect; nearly all actives have a fitted effect of over 50% in size
Target sequence (Q6W5P4 whole entry, looked up): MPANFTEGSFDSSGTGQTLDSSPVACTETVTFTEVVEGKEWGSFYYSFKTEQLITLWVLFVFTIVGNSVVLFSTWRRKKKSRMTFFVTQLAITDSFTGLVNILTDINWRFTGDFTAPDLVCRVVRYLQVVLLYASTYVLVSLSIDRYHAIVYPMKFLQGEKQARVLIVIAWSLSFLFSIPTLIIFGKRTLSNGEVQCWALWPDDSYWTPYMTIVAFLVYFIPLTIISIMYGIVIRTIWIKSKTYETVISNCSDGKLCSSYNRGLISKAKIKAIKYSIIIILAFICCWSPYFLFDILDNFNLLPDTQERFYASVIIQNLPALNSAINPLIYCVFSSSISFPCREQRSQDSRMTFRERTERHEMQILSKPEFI
Starred values were filed as active, the others as inactive; i = inactive; ? = inconclusive; . = no result given; [ ] = remark or other dose. Unless noted, calls come from the whole dose curve; as a rule, active = well fitted curve in the direction sought with a large enough effect; inconclusive = small, poorly fitted or top-dose-only effect, or another doubt; inactive = no such curve, though single readings can be large; an effect the other way counts as inactive or inconclusive. Unless noted, % is set by controls: 0 for no effect and ±100 for the full control effect.

SMILES | Coupling enz | Sfp PPTase inh | ALDH1A1 inh | GoLoco inh red | KDM4E inh | NPSR antagonist
COc1ccc(CCN(C)CCc2ccc(OC)c(OC)c2)cc1OC | 1.6 | 15.9% | -5.8% | -8.9% | 3.5% | 6.3%[46.1 µM]
O=C(CSc1ccc(Cl)cc1)Nc1nnc(-c2cccc([N+](=O)[O-])c2)s1 | 1.3 | -20.6% | 2.51µM* | 11.7% | -4.0% | -11.7%
C=CCNc1nc2c3ccccc3n(C(C)=O)c2s1 | -23.0 | 79.4µM* | 28.2µM* | -12.1% | ? | -15.4%[46.1 µM]
COC(=O)C1(C)Cc2cc(OC(C)=O)c(OC(C)=O)cc2N1 (stereo unspecified) | 1.2 | 10.4% | . | -14.6% | ? | 4.2%
COc1ccc(Br)cc1CN(C)C(=O)c1cnc(C)cn1 | -2.2 | 9.5% | . | . | . | .
O=c1c2ccccc2sn1-c1ccc(S(=O)(=O)N2CCCC2)cc1 | -2.6 | 3.16µM* | 0.891µM* | 0.159µM* | ? | -10.2%[46.1 µM]
Cc1onc(-c2ccccc2)c1C(=O)N/N=C/c1ccc([N+](=O)[O-])s1 | 0.2 | 1.6% | -6.2% | 7.4% | -1.7% | -0.1%
Cc1nn(-c2ccccc2)c2nc(C(Cl)(Cl)Cl)[nH]c(=O)c12 | 1.8 | 16.2% | . | 5.0% | 8.2% | -13.0%
Cc1ccc(NC(=O)c2cc(N3C(=O)C=CC3=O)ccc2N2CCOCC2)cc1Cl | -3.0 | 3.98µM* | 0.251µM* | 2.4% | -1.2% | ?
CCOC(=O)C1CCN(C2=C(NS(=O)(=O)c3ccc(Br)cc3)C(=O)c3ccccc3C2=O)CC1 | -33.4* | 14.8% | . | . | . | .
Cn1c(-c2ccc(F)cc2)cnc1NCc1cc2c(cc1[N+](=O)[O-])OCO2 | 2.8 | 10.6% | 3.1% | -0.4% | -8.0% | -4.7%
Cc1cc(C)c(NC(=O)c2ccc(CNS(=O)(=O)c3cc(C(F)(F)F)ccc3Cl)cc2)c(C)c1 | 1.6 | 11.0% | ? | -8.4% | -1.5% | -23.2%
CC1C(=O)N(C)C(=O)c2nc[nH]c21 (stereo unspecified) | . | . | -2.6% | 3.4% | 10.1% | 3.9%[46.1 µM]
CCOc1ccc(NC(=O)c2c(OC)cccc2OC)cc1 | 2.8 | 9.2% | -2.6% | 2.1% | -24.4% | 13.7%
C=CCn1c(O)c(C2=c3ccccc3=NC2=O)c2ccccc21 | 0.5 | 44.7µM* | . | . | . | .
O=S(=O)(Nc1nccs1)c1cnc(Cl)c(Br)c1 | 7.3 | 50.1µM* | ? | 1.2% | -6.0% | 0.6%
O=C(NCCCN1CCOCC1)c1cc(C(=O)C2CCCCC2)c[nH]1 | 0.2 | -24.9% | 25.1µM* | 8.1% | 2.1% | 7.8%
N#Cc1ccc(CN2CC[C@@]3(CCCN(C(=O)c4ccco4)C3)C2)cc1 | -4.7 | 20.0% | 14.1µM* | 7.0% | . | .
CCN(CC)S(=O)(=O)c1c(OC)cc(C)c(Cl)c1C | 9.3 | -8.4% | 5.0% | 4.0% | 2.9% | 33.4%
CN(C)CCN1C(=O)C(O)=C(C(=O)c2ccco2)C1c1ccccc1F (stereo unspecified) | -1.4 | 9.0% | -8.3% | 1.2% | -0.6% | 10.6%[46.1 µM]
C/C(N)=C(/C#N)C(=O)CSc1nc(C2CCCCC2)n(-c2ccccc2)n1 | 7.5 | -8.4% | 31.6µM* | -11.5% | 1.1% | ?
COc1cccc(-c2csc(N3CCN(Cc4ccccc4)CC3)n2)c1 | 1.2 | ? | 10µM* | 43.1% | -27.3% | -4.4%[46.1 µM]
COc1ccc(NS(=O)(=O)c2cccc(-c3n[nH]c(=S)n3Cc3ccccc3)c2)cc1 | 6.6 | -14.2% | 0.447µM* | 2.0% | -24.2% | -40.4%
COc1ccc(Nc2nnc(SCC(=O)c3cc(C)n(CC4CCCO4)c3C)s2)cc1 (stereo unspecified) | 1.3 | ? | 6.31µM* | 64.2% | 11.6% | -18.9%[46.1 µM]
C=CCN(CC=C)C(=S)NC(=O)c1ccc(OC)cc1 | 2.7 | -11.0% | 15µM* | 15.6% | -6.8% | -2.8%
SMILES | Coupling enz | Sfp PPTase inh | ALDH1A1 inh | GoLoco inh red | KDM4E inh | NPSR antagonist
O=C(NCc1ccccc1)c1ccc2c(=O)[nH]c3c(C(=O)NCC4CCCO4)sc(=S)n3c2c1 (stereo unspecified) | 4.3 | -15.7% | 20µM* | 6.5% | 4.0% | -51.6%
CC(C)NC(=O)c1cc2c(-c3ccc(Cl)cc3)nn(C)c2s1 | 3.1 | 2.6% | ? | 6.1% | 8.91µM* | -0.7%[46.1 µM]
CN(C)S(=O)(=O)c1cccc(NC(=S)NCc2ccco2)c1 | 10.1 | ? | 31.6µM* | 7.4% | -4.6% | 2.2%
CCN(CCn1cccn1)Cc1cn[nH]c1-c1cccc2ccccc12 | 0.2 | 2.1% | . | -5.9% | -4.7% | 5.1%
O=C(CSc1ccc(-c2ccccn2)nn1)N1CCc2ccccc21 | 4.5 | -7.6% | 17.8µM* | 2.6% | -4.5% | -6.9%
Cc1ccc(NC(=O)CN(C)C(=O)c2cc3ccccc3o2)cc1 | 1.0 | 23.0% | 7.2% | 11.8% | -5.4% | -1.0%
c1ccc(-c2nn[nH]n2)nc1 | 0.8 | 56.2µM* | . | 15.0% | ? | 14.3%
CC(C)(C)C(=O)NC(=S)Nc1sc2c(c1C#N)CCCCC2 | 2.3 | 44.7µM* | 22.4µM* | -0.4% | -0.6% | -13.8%[46.1 µM]
C=CCc1cccc(/C=N/NC(=O)CCC(=O)Nc2ccc(C)cc2)c1O | -0.1 | 32.5% | 3.4% | 2.2% | -26.7% | 9.5%
CCCCNc1c2c(nc3c(-c4ccccc4)c(C)nn13)CCC2 | 0.2 | -8.1% | i | 2.7% | -1.6% | 10µM*
CC(=O)c1cc(C#N)c(SCC(=O)OC(C)(C)C)nc1C | -0.8 | 4.4% | 6.31µM* | -1.7% | 2.7% | 0.8%[46.1 µM]
Cc1nc(-c2ccccc2)sc1C(=O)/C=C/c1ccc(Cl)cc1 | 0.3 | -15.9% | 3.16µM* | 3.5% | 0.3% | -5.6%[46.1 µM]
O=C(CSc1nnnn1C1CCCCC1)NCc1cccs1 | 6.8 | 4.4% | -4.0% | 7.4% | 5.6% | -12.8%
CCC(=O)Nc1sc(Cc2ccccc2)c(C)c1C(N)=O | 4.0 | ? | 22.4µM* | 7.5% | ? | 35.3%
CN(C)C(=O)c1ccc(-c2nc(NCc3cccnc3)c3ccccc3n2)cc1 | -2.1 | -2.5% | -0.5% | -2.0% | -12.6% | .
Clc1cccc(N/N=C/c2ccc(N3CCOCC3)s2)c1 | -3.8 | ? | 11.2µM* | -4.3% | 11.2µM* | -25.4%
CCN(CC)S(=O)(=O)c1ccc(N2CCCCC2)c(NC(=O)/C(C#N)=C/c2ccc(OC)cc2)c1 | -0.3 | 17.1% | ? | 19.2% | -9.0% | -14.3%
O=c1c2ccccc2nc2n1CCC2 | 4.0 | ? | ? | -2.2% | 8.91µM* | -0.4%[46.1 µM]
Fc1cccc(F)c1-n1c(CN2CCCCC2)csc1=S | 2.3 | 6.6% | ? | 6.2% | -0.2% | -38.2%
O=C(CCNc1ccc(F)cc1)c1cccc([N+](=O)[O-])c1 | -1.0 | 1.3% | 0.224µM* | -8.3% | 2.7% | -10.0%[46.1 µM]
COCCn1c(SCc2ccc(F)cc2)nc2c1c(=O)[nH]c(=O)n2C | -3.6 | 44.7µM* | . | . | . | .
CC(/C=N/Nc1nnc(C)c(=O)[nH]1)=C\c1ccccc1 | -14.3 | ? | 13.0% | -4.6% | -3.6% | -13.4%[46.1 µM]
O=[N+]([O-])c1cc([N+](=O)[O-])c(N2CCCCCC2)cc1NCCO | 1.8 | -10.2% | 2.24µM* | -6.4% | 3.4% | -17.5%[46.1 µM]
CC1CC(C)CN(C(=O)C2CCC(CNS(=O)(=O)c3ccccc3)CC2)C1 (stereo unspecified) | 1.8 | 7.5% | . | . | . | .
COc1ccc(C2/C=C\CN(C(=O)C3CC3)C(C)C(=O)N2Cc2ccc(F)cc2)cc1 (stereo unspecified) | 4.8 | 14.6% | . | . | . | .

Assay outcomes (PubChem)
